Activity calls are given as the source filed them. Calls come from the whole dose curve; as a rule, active = well fitted curve in the direction sought with a large enough effect; inactive = no such curve, though single readings can be large or run the other way.
Experiment: qHTS for small molecule inhibitors of Yes1 kinase: Counter Assay (AID 686950);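 note: no kinase present so only ADP-Glo detection of a fixed ADP amount is tested; luminescence from ADP-Glo reporting ADP in a fixed ATP and ADP mixture; 0% = DMSO wells with ATP plus ADP and -100% = ATP-only wells without ADP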
Conditions: series mostly up to 76.9 µM; activity change, negative = inhibition: at the top concentration
Text: The Src family of non-receptor protein tyrosine kinases contains nine members, including Yes1, Src, Fyn, Lyn, and […]. These kinases have important roles in a variety of cellular functions, such as cell proliferation, survival, and differentiation. Src, the most well characterized member of this family, has been previously identified as a proto-oncogene. […] In melanoma, it has been shown that Yes1, and not other family members, such as Src, is functionally involved in the malignant phenotype. Additionally, a recent study examining the downregulation of Yes1 by shRNA found significant effects on cell survival/growth for basal-like and Her2-positive breast cancers. Despite the potential for Yes1 to be a target for the above-described cancers, there are very few reports on the identification of potent and selective inhibitors of Yes1 kinase. Antagonists of Yes1 would further elucidate Yes1 biology and help to confirm whether Yes1 is a viable target for therapeutic intervention in a variety of cancers.
A compound that inhibits Yes1 could be important for the treatment of various cancers in which Yes1 is highly expressed and can also be used as a tool compound to help further elucidate Yes1 biology. To that end, we have developed a sensitive HTS biochemical assay for Yes1 activity. This assay was screened against several small compound libraries to look for modulators of activity. The cherrypicked compounds were screened against this counter assay, which evaluates whether the compounds have any effect on the ADP-Glo detection kit. Compounds that show inhibition in this assay have interference with the detection system. Inactivity is the desired output for this assay.
NIH Molecular Libraries Probe Production Centers Network [MLPCN]
NIH Chemical Genomics Center [NCGC]
Two microliter of buffer (columns 1-48) are dispensed into Greiner, white solid-bottom 1536-well assay plates. Compounds (23 nL) are then transferred via Kalypsys pin tool equipped with 1536-pin array (10 nL slotted pins, V&P Scientific, San Diego, CA). The library compounds are in columns 5-48 and columns 1-4 serve as controls with DMSO. Following addition of compound and a 20 minute incubation, 1 uL of substrate/product mix (ATP and ADP from Sigma-Aldrich, St. Louis, MO) is added to columns 1, 2, 5-48 and 1 uL of substrate (ATP) is added to columns 3-4, and the plate is incubated for 60 minutes at room temperature. The amount of ADP is then quantified by the ADP-Glo Kit (Promega, Madison, WI). First, 2 uL of the first kit reagent is added, and the reaction is incubated for 45 minutes; then, 4 uL of the second kit reagent are added and the reaction is incubated for 30 minutes at which time the luminescence is read on a Viewlux plate reader (Perkin-Elmer, Waltham, MA). The final concentration of reagents in the reaction are 0.08 mM ATP and 0.02 mM ADP (or 0.1 mM ATP in the no ADP control columns), 100 uM EGTA, 10 mM MgCl2, 50 mM Tris pH 7.5, 1 mM DTT, 150 mM NaCl, 0.01% Brij-35, and 5% glycerol. Data are normalized to DMSO-treated control columns with ATP and […] (maximum signal) and with just ATP (minimum signal).

SMILES	activity change, negative = inhibition	outcome
COc1ccc2c(c1)CC[C@@H](CN(C)CC(=O)O)[C@H]2c1ccccc1	2.3% (inactive)	–
C=CC(=O)Nc1cc2c(Nc3ccc(F)c(Cl)c3)ncnc2cc1C#CC(C)(C)N1CCN(C)CC1	0.139% (inactive)	–
CC(C)(O)CCc1ccc(OCc2cc(-c3cccc(OC(F)F)c3)c3ncccc3c2)cc1	2.86% (inactive)	–
Cc1cc(Nc2cc(N3CCN(C)CC3)nc(C=Cc3ccccc3)n2)n[nH]1	2.02% (inactive)	–
O=C(NCCS(=O)(=O)c1ccc(C(F)(F)F)cn1)c1ccc(Cl)cc1	3.4% (inactive)	–
CCC[C@H](NC(=O)C(C#N)=Cc1cccc(Br)n1)c1ccccc1	5.96% (inactive)	–
C1=CCOCc2cc(ccc2OCCN2CCCC2)Nc2nccc(n2)-c2cccc(c2)OCC1	5.35% (inactive)	–
C[C@@H](Oc1cc(-n2cnc3ccc(CN4CCN(C)CC4)cc32)sc1C(N)=O)c1ccccc1C(F)(F)F	5.82% (inactive)	–
CC(C)=CCCC(C)=CCCC(C)=CCSc1ccccc1C(=O)O	4.67% (inactive)	–
CC(C)CC(=O)Nc1n[nH]c2c1CN(C(=O)C1CCN(C)CC1)C2(C)C	0.261% (inactive)	–
CCOc1cc2ncc(C#N)c(Nc3ccc(F)c(Cl)c3)c2cc1NC(=O)C=CCN(C)C	-1.01% (inactive)	–
COc1ccc(CC2SC(=O)NC2=O)cc1C(=O)NCc1ccc(C(F)(F)F)cc1 (stereo not given)	0.001% (inactive)	–
c1ccc2c(CCNc3ccc(Nc4ccncc4)cc3)c[nH]c2c1	3.83% (inactive)	–
CC[C@@H]1C(=O)N(C)c2cnc(Nc3ccc(C(=O)NC4CCN(C)CC4)cc3OC)nc2N1C1CCCC1	5.95% (inactive)	–
O=C(C=Cc1c(C(=O)O)[nH]c2cc(Cl)cc(Cl)c12)Nc1ccccc1	3.62% (inactive)	–
CC(C)(C)OC(=O)Nc1ccc(-c2cc(C(=O)NCCCCCCC(=O)NO)no2)cc1	1.27% (inactive)	–
CC(=O)OCCN1C(=O)c2c(C)nc3ccc(S(=O)(=O)N4CCOCC4)cc3c2C1=O	5.28% (inactive)	–
CCCCc1nc2cc(C=CC(=O)NO)ccc2n1CCN(CC)CC	0.605% (inactive)	–
CCN(CC)CCCCNc1ncc2cc(-c3cc(OC)cc(OC)c3)c(NC(=O)NC(C)(C)C)nc2n1	4.47% (inactive)	–
O=C(Nc1cc(C(F)(F)F)cc(C(F)(F)F)c1)c1cc(Cl)ccc1O	-0.575% (inactive)	–

SMILES	activity change, negative = inhibition	outcome
Cn1c(=O)n(-c2ccc(C(C)(C)C#N)cc2)c2c3cc(-c4cnc5ccccc5c4)ccc3ncc21	1.98% (inactive)	–
O=C(O)c1ccc2c(c1)nc(Nc1cccc(Cl)c1)c1ccncc12	-2.16% (inactive)	–
CCN1CCN(Cc2ccc(-c3cc4c(N[C@H](C)c5ccccc5)ncnc4[nH]3)cc2)CC1	-8.9% (inactive)	–
Cn1cncc1[C@@](N)(c1ccc(Cl)cc1)c1ccc2c(c1)c(-c1cccc(Cl)c1)cc(=O)n2C	-0.86% (inactive)	–
CN1CC[C@@H](c2c(O)cc(O)c3c(=O)cc(-c4ccccc4Cl)oc23)[C@@H](O)C1	4.61% (inactive)	–
Cc1cnc(-c2cnc(NCCNc3ccc(C#N)cn3)nc2-c2ccc(Cl)cc2Cl)[nH]1	2.9% (inactive)	–
NC(=O)c1c(OCc2c(F)cc(Br)cc2F)nsc1NC(=O)NCCCCN1CCCC1	-6.6% (inactive)	–
COc1cc(C(C)C)c2c(c1)S(=O)(=O)N(COc1cc(=O)n3cccc(OCCN4CCCCC4)c3n1)C2=O	3.51% (inactive)	–
COc1cc(=C2C=c3ccccc3=N2)[nH]c1=Cc1[nH]c(C)cc1C	-11.5% (inactive)	–
CC[C@@H]1C(=O)N(C)c2cnc(Nc3ccc(C(=O)NC4CCC(N5CCN(CC6CC6)CC5)CC4)cc3OC)nc2N1C(C)C (stereo not given in full)	2.87% (inactive)	–
CC1(C)CCC(c2ccc(Cl)cc2)=C(CN2CCN(c3ccc(C(=O)NS(=O)(=O)c4ccc(N[C@H](CCN5CCOCC5)CSc5ccccc5)c(S(=O)(=O)C(F)(F)F)c4)cc3)CC2)C1	-0.733% (inactive)	–
Cc1ccc(S(=O)(=O)Nc2cc(Cl)ccc2C(=O)Nc2nc(-c3ccccc3)cs2)cc1	2.77% (inactive)	–
Cc1cc(Nc2cc(N3CCN(C)CC3)nc(Sc3ccc(NC(=O)C4CC4)cc3)n2)n[nH]1	–	inactive
Cn1cc(-c2[nH]c3cc(NC(=O)[C@H](N)C4CCCCC4)cc4c3c2C=NNC4=O)cn1	8.03% (inactive)	–
C=CCn1c(=O)c2cnc(Nc3ccc(N4CCN(C)CC4)cc3)nc2n1-c1cccc(C(C)(C)O)n1	-3.03% (inactive)	–
CCCCN1CCC(CNC(=O)c2c3n(c4ccccc24)CCCO3)CC1	-1.06% (inactive)	–
CN1CCN(c2cc(C(=O)Nc3ccc4c(c3)-c3c(c(C(N)=O)nn3-c3ccc(F)cc3)CC4)c(Cl)cn2)CC1	-2.13% (inactive)	–
CC(=O)SC[C@@H](C)C(=O)N1CCC[C@H]1C(=O)N[C@@H](Cc1ccccc1)C(=O)O	-1.53% (inactive)	–
Clc1ccc2ncc(-c3cccc(NC4CNC4)n3)n2c1	-1.43% (inactive)	–
Nc1cc(C(F)(F)F)c(-c2cc(N3CCOCC3)nc(N3CCOCC3)n2)cn1	8.09% (inactive)	–

From PubChem BioAssay (NCATS)
